# Measured values published in PubChem BioAssay (NCATS).
# Values without a mark were called inactive. Records with an inconclusive call do not appear. Activity calls are given as the source filed them. Unless noted, calls come from the whole dose curve; as a rule, active = well fitted curve in either direction with a large enough effect (not every such curve was filed as active); inconclusive = small, poorly fitted or top-dose-only effect, or another doubt; inactive = flat fitted curve, though single readings scatter.
# How the values were obtained:
# [1] = molecular target: Lysosomal acid glucosylceramidase (Homo sapiens) (UniProt P04062); assay: Glucocerebrosidase-p2 (AID 348; in the data active = potency below about 10 µM; note: potency is the fitted concentration of half-maximal effect); conditions: purified GBA, blue fluorogenic substrate, 40 min
# Method in brief: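 Normal human glucocerebrosidase (0.2 nM) with blue fluorogenic substrate (80 uM final) in citrate/phosphate pH 5.9 with 10mM sodium taurocholate, 0.01% tween-20; 40 min RT, NaOH/glycine stop; fluorescence Ex 365/Em 440; AC50 from a titration from 0.6 nM upwards.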
# [2] = AP1 Signaling Pathway (AID 357); conditions: ME-180 AP-1-bla reporter, EGF-induced, beta-lactamase ratio, 5 h; at 7.69 µM (top of the series) unless noted;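 note: ME-180 reporter cells stimulated with EGF at its EC50 level; % is set by controls: 0 for no effect and ±100 for the full control effect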
# Method in brief: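 First, ME-180 AP-1-bla cells were cultured overnight at 37 °C in low-serum Opti-MEM. Next, titrated compounds with EC50 EGF were incubated 5 hours. Finally, CCF4 was added for 2.5 hours and the 460/530 nm ratio recorded.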
# [3] = molecular target: Cytochrome P450 1A2 (Homo sapiens) (UniProt P05177); assay: p450-cyp1a2 (AID 410; calls by dose curve; note: potency is the fitted concentration of half-maximal effect;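 for activity change, negative = inhibition: -100% = full effect of reference inhibitor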); conditions: recombinant CYP1A2, luciferin-ME demethylation, luminescence; series mostly up to 11.4 µM
# Method in brief: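 Read-out is luminescence from luciferin produced by CYP1A2 demethylation of Luciferin-ME (100uM, at Km). Detection reagent stopped the 60 min NADPH-dependent reaction; signals were normalized to 57 uM furafylline.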
# [4] = NFAT Signaling Pathway (AID 444); conditions: Jurkat NFAT-bla M1, carbachol, beta-lactamase ratio, 5 h; at 7.69 µM (top of the series) unless noted;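 note: carbachol stimulus at about its EC50 of 1 µM final; % is set by controls: 0 for no effect and ±100 for the full control effect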
# Method in brief: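 Read-out: CCF4 FRET ratio (460 nm/530 nm) after 1 h RT dye loading, used for %activity and AC50 from titration series. Cells: Jurkat NFAT-β-lactamase/M1 line, treated with compound plus 1 uM carbachol for 5 h, 37 °C.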
# [5] = Stat Signaling Pathway (AID 446); conditions: ME-180 SIE beta-lactamase reporter, IL-6 stimulated, 5 h; at 7.69 µM (top of the series) unless noted;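 note: ME-180 cervical cancer cells given 40 pM IL-6 alongside compound; SIE-controlled beta-lactamase reporter measured as 460/530 nm FRET emission ratio; % is set by controls: 0 for no effect and ±100 for the full control effect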
# Method in brief: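 FRET read-out (405 nm excitation, 460/530 nm emission) of a beta-lactamase reporter under a STAT-inducible element in ME-180 cervical carcinoma cells. Cells with compound receive 40 pM IL-6 for 5 h. Values are normalised to AC90 stimulation and AC90 JAK-inhibitor controls.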
# [6] = molecular target: Glucocorticoid receptor (Homo sapiens) (UniProt P04150); assay: GR-GFP Redistribution (AID 450;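 active = compounds whose dose series gives a full or clear partial fitted curve of increased nuclear translocation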; note: potency is the fitted concentration of half-maximal effect); conditions: U2OS GR-GFP nuclear translocation, laser cytometry, 2 h
# [7] = molecular target: Glucocorticoid receptor (Homo sapiens) (UniProt P04150); assay: GR-EFC Redistribution (AID 451; calls by dose curve; note: potency is the fitted concentration of half-maximal effect); conditions: CHO-K1 GR-EFC translocation, beta-gal luminescence, 2 h
# Method in brief: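 Translocation of GR-ED fusion to nuclear EA restores b-gal, read by luminescence after 1 h room-temperature detection. Engineered CHO-K1 biosensor cells, 1,000/well, exposed 2 h at 37 C to titrations up to 46 uM final.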
# [8] = molecular target: Mitogen-activated protein kinase 10 (Mus musculus) (UniProt Q61831); assay: JNK3 AlphaScreen Assay (AID 530); conditions: JNK3 lysate, c-Jun phosphorylation; series mostly up to 11.4 µM;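 note: kinase came from lysate of stimulated human HepG2 cells; signal reports phosphorylation of biotinylated GST-cJun 1-79 at Ser73 with 10 µM ATP; % is set by controls: 0 for no effect and ±100 for the full control effect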
# Method in brief: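 Kinase buffer: 20 mM Tris-HCl pH 7.6, 10 mM MgCl2, 1 mM DTT, 0.1 mM Na3VO4, 0.01% Tween-20; ATP 10 uM. Substrate biotin-GST-cJun(1-79), enzyme from activated HepG2 lysates. Detection by Ser73 phospho-antibody AlphaScreen.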
# [9] = molecular target: 3',5'-cyclic-AMP phosphodiesterase 4B (Homo sapiens) (UniProt Q07343); assay: qHTS Assay for Inhibitors of PDE-IV (AID 607; active = well fitted activation curve with a large enough effect in the main read-out, with a control signal flat, not every such curve was filed as active; note: % of control where 0% means no effect); conditions: HEK293 ACTOne CNG channel cells, membrane potential fluorescence; series mostly up to 22.9 µM
# Method in brief: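 Cell-based read-out of cAMP via a modified cyclic nucleotide-gated channel and membrane potential dye (535/590 nm) in HEK293 cells expressing PDE4 endogenously. Compounds tested up to 22.9 uM final; 100 uM RO 20-1724 reference.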
# [10] = molecular target: Cytochrome P450 2C9 (Homo sapiens) (UniProt P11712); assay: qHTS Assay for Inhibitors and Substrates of Cytochrome P450 2C9 (AID 883; active = well fitted curve in the direction sought with a large enough effect; an effect the other way counts as inactive or inconclusive; note: nearly all actives have a fitted effect of over 60% in size; note: potency is the fitted concentration of half-maximal effect); conditions: recombinant CYP2C9, luciferin-H luminescence, 60 min; series mostly up to 11.4 µM
# Method in brief: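 Luminescent read-out of deoxyluciferin hydroxylation, normalized to 57uM sulphaphenazole (AC100). Reaction: 10nM enzyme, 100uM Luciferin-H (equal to KM), 25mM KPO4, 10 min compound preincubation, then 60 min with NADPH regeneration, both at 37C.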
# [11] = molecular target: Cytochrome P450 3A4 (Homo sapiens) (UniProt P08684); assay: qHTS Assay for Activators of Cytochrome P450 3A4 (AID 885; active = well fitted curve in the direction sought with a large enough effect; an effect the other way counts as inactive or inconclusive; note: nearly all actives have a fitted effect of over 65% in size); conditions: recombinant CYP3A4, Luciferin-PPXE luminescence, 60 min; series mostly up to 11.4 µM
# Method in brief: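 Luminescent readout of luciferin formed from 25 uM Luciferin-PPXE (KM level) by 20 nM CYP3A4 in 200 mM KPO4, with 60 min NADPH-driven reaction at room temperature after 10 min compound exposure. Ketoconazole (57 uM) defined 100% inhibition.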
# [12] = molecular target: Cytochrome P450 2D6 (Homo sapiens) (UniProt P10635); assay: qHTS Assay for Inhibitors and Substrates of Cytochrome P450 2D6 (AID 891; active = well fitted curve in the direction sought with a large enough effect; an effect the other way counts as inactive or inconclusive; note: nearly all actives have a fitted effect of over 60% in size; note: potency is the fitted concentration of half-maximal effect); conditions: recombinant CYP2D6, luciferin-ME EGE luminescence; series mostly up to 11.4 µM
# Method in brief: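 Luminescent read-out of luciferin formed by 5 nM human CYP2D6 demethylating 30 uM Luciferin-ME EGE (Km level) over 60 min at room temperature after NADPH regeneration addition. Data normalized to full inhibition by 1.43 uM quinidine.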
# [13] = molecular target: Cytochrome P450 3A4 (Homo sapiens) (UniProt P08684); assay: qHTS Assay for Inhibitors and Substrates of Cytochrome P450 3A4 (AID 884; active = well fitted curve in the direction sought with a large enough effect; an effect the other way counts as inactive or inconclusive; note: nearly all actives have a fitted effect of over 50% in size; note: potency is the fitted concentration of half-maximal effect); conditions: recombinant CYP3A4, Luciferin-PPXE luminescence; series mostly up to 57.1 µM
# Method in brief: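 Luminescent readout of luciferin produced by CYP3A4 (20 nM) dealkylation of Luciferin-PPXE, 25 uM (its KM). NADPH-driven reaction ran 60 min at RT after 10 min compound preincubation; data scaled to 57 uM ketoconazole as 100% inhibition.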
# [14] = molecular target: Cytochrome P450 2C19 (Homo sapiens) (UniProt P33261); assay: qHTS Assay for Inhibitors and Substrates of Cytochrome P450 2C19 (AID 899; active = well fitted curve in the direction sought with a large enough effect; an effect the other way counts as inactive or inconclusive; note: nearly all actives have a fitted effect of over 60% in size; note: potency is the fitted concentration of half-maximal effect); conditions: recombinant CYP2C19, luciferin-H EGE luminescence; series mostly up to 11.4 µM
# Method in brief: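 Luminescence readout of luciferin formed from 10uM Luciferin-H EGE (KM level) by 5 nM CYP2C19 in 50mM KPO4. 60 min NADPH-driven reaction at 37C after 10 min compound preincubation; data scaled to 57uM ketoconazole inhibition.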
# [15] = qHTS Assay for Identification of Small Molecule Agonists for Hypoxia Response Element Signaling Pathway (AID 914; active = well fitted activation curve with a large enough effect in the signal ratio, with a control signal flat, not every such curve was filed as active; the % refers to the signal ratio; note: % of control where 0% means no effect); conditions: ME-180 (cervical carcinoma) HRE-bla reporter, beta-lactamase ratio, CoCl2, 17 h; activation: active compounds read high
# Method in brief: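 qHTS titration; ME-180 HRE-bla cells; EC50 CoCl2 co-treatment, 17 h at 37 degrees Celsius; CCF4 dye, ex 405nm, em 460nm and 530nm; %Activity from ratio; AC50.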
# Chain of Cytochrome P450 1A2 (Homo sapiens) (P05177 whole entry, looked up): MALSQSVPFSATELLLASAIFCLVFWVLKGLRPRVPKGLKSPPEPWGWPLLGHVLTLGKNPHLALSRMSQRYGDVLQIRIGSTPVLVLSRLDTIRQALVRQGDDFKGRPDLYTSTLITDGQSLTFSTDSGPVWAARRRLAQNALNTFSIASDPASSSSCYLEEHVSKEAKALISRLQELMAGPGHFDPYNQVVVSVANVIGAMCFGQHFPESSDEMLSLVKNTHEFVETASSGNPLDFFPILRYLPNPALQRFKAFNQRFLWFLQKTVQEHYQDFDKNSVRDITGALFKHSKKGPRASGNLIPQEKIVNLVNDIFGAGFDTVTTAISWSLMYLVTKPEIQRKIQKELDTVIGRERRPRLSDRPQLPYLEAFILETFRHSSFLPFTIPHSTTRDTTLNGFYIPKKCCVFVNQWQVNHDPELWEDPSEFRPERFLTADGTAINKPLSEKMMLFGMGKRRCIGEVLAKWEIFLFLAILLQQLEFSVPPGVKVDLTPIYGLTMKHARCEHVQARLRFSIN
# Chain of Lysosomal acid glucosylceramidase (Homo sapiens) (P04062 whole entry, looked up): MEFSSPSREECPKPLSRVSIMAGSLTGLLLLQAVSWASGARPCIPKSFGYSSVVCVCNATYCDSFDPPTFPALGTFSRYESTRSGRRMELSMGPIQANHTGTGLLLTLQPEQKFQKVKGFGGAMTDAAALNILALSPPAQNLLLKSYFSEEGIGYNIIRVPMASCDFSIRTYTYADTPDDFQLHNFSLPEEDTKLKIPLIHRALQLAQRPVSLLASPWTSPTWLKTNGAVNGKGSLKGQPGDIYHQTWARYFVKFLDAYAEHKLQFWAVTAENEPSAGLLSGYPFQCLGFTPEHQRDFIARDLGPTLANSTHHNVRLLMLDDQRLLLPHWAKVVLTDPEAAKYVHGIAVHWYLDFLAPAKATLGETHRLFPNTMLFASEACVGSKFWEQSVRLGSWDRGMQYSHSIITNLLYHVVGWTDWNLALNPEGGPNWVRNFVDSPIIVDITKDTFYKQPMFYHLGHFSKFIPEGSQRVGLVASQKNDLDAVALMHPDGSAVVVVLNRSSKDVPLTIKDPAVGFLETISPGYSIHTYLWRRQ
# Chain of Cytochrome P450 2C9 (Homo sapiens) (P11712 whole entry, looked up): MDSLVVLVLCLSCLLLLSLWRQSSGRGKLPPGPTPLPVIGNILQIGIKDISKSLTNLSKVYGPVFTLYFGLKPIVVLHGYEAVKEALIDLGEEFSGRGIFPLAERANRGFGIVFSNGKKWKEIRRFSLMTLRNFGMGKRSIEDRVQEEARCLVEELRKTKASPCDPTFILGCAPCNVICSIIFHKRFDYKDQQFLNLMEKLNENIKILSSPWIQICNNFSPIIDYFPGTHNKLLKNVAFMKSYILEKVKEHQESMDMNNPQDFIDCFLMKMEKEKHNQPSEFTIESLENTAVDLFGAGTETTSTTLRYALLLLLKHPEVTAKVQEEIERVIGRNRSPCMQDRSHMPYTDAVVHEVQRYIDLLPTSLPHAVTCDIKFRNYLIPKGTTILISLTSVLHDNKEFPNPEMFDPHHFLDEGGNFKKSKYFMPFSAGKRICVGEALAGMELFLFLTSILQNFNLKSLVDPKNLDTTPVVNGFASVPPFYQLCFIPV
# Chain of Cytochrome P450 2C19 (Homo sapiens) (P33261 whole entry, looked up): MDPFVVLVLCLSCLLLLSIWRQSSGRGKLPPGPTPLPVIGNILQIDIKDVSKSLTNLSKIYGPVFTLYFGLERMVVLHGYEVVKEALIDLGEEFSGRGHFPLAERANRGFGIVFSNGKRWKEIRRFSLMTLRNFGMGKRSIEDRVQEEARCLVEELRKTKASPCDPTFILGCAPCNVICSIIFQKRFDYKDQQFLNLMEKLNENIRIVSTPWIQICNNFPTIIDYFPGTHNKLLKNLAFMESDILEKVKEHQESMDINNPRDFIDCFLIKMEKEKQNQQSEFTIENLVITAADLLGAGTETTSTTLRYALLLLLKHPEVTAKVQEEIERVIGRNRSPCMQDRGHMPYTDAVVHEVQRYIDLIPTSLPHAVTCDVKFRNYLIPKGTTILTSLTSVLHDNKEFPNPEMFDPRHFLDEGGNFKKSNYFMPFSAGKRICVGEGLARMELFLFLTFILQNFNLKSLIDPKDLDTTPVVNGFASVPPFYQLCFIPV
# Chain of Cytochrome P450 3A4 (Homo sapiens) (P08684 whole entry, looked up): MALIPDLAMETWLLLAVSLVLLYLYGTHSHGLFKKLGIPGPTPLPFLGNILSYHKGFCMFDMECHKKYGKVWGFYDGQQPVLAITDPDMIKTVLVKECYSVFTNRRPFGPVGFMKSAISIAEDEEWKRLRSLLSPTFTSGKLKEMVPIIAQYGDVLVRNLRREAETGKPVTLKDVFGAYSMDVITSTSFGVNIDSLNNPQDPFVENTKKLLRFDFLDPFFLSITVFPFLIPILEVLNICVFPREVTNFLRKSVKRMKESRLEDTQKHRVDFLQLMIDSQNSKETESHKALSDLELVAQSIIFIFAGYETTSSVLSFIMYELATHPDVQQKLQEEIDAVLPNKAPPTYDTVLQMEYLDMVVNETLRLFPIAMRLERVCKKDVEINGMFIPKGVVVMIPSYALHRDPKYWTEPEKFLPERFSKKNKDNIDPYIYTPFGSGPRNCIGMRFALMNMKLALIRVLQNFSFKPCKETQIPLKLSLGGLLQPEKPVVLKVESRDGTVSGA
# Chain of Cytochrome P450 2D6 (Homo sapiens) (P10635 whole entry, looked up): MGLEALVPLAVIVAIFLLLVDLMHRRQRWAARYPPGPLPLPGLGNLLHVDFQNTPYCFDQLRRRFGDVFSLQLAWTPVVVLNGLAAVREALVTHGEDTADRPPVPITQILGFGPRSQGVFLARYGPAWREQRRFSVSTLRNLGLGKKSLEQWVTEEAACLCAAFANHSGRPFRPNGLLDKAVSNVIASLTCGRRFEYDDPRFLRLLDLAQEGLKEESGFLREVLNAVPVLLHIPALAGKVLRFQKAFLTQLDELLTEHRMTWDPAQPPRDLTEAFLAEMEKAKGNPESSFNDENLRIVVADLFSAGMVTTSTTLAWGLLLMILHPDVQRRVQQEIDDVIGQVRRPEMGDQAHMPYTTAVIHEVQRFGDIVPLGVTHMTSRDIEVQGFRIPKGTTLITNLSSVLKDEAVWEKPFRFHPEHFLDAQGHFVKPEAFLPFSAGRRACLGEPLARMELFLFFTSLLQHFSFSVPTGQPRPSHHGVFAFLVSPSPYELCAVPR
# Chain of Glucocorticoid receptor (Homo sapiens) (P04150 whole entry, looked up, the tested form may be a part): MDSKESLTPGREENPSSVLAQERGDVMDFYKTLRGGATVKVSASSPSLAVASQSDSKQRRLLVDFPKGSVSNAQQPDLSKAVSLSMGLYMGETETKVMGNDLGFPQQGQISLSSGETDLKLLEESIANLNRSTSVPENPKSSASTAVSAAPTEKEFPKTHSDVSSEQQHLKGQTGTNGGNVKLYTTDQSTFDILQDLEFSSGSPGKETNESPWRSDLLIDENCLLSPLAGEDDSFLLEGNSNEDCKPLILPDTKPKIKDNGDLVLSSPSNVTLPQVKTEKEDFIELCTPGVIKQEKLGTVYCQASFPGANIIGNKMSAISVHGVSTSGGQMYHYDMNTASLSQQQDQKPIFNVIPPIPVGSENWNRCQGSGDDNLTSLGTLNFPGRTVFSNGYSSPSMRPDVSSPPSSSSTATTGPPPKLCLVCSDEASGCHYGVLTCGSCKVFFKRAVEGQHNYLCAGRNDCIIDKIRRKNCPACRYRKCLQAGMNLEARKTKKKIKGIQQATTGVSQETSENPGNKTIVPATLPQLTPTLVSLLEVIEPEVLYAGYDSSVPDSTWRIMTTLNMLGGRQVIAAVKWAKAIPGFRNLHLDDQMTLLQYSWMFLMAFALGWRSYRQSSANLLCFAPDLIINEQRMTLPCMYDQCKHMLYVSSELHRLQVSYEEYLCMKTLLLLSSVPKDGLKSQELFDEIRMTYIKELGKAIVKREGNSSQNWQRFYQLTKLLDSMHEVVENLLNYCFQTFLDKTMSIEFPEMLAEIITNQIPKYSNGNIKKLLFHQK
# Chain of 3',5'-cyclic-AMP phosphodiesterase 4B (Homo sapiens) (Q07343 whole entry, looked up): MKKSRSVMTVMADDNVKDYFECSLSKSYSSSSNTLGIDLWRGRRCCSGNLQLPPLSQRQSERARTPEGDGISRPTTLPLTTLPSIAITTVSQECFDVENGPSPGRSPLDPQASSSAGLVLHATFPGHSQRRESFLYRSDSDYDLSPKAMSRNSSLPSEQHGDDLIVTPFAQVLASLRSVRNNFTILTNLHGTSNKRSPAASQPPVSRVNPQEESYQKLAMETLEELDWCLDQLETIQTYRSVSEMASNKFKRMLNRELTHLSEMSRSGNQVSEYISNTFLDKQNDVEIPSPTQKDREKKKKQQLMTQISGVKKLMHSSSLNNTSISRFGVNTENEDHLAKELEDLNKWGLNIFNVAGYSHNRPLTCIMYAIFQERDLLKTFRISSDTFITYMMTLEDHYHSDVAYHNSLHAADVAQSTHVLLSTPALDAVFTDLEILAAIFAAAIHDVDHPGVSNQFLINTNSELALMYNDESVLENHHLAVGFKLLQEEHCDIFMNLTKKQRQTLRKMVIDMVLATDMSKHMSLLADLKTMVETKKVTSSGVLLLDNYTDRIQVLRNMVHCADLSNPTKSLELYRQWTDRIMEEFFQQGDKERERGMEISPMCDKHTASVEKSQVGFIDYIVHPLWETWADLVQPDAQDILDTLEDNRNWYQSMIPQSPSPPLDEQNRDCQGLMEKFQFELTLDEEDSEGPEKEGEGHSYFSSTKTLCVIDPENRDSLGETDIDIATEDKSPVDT
Structure (SMILES),Potency [1],"activity change, negative = inhibition [2]",Potency [3],"activity change, negative = inhibition [4]","activity, negative = inhibition [5]",Potency [6],Potency [7],Potency [8],Potency [9],Potency [10],Potency [11],Potency [12],"activity change, negative = inhibition [3]",Potency [13],Potency [14],"activity change, negative = inhibition [13]",activation [15]
Clc1ccc(CSCCc2ccncc2)cc1Cl,> 11.4 µM,-26.7%,0.316 µM (active),2.37%,5.37%,> 46 µM,> 9.22 µM,inactive,inactive,0.0794 µM (active),inactive,0.316 µM (active),,,,,
O=C(O)CCc1nc(-c2ccccc2-n2cccc2)no1,> 11.4 µM,-5.29%,,8.59%,-0.807%,> 46 µM,> 9.22 µM,inactive,inactive,,inactive,,-17.3% [at 2.29 µM],2.51 µM (active),,,
CC1=C/C(=N/O)C([C@H]2C=C(C)CC(C)(C)[C@@H]2O)C(C)(C)C1 (some centres undefined),> 11.4 µM,-3.8%,inactive,-18%,0.535%,> 46 µM,> 9.22 µM,inactive,inactive,2.51 µM (active),inactive,,,,1.58 µM (active),,
O=C1c2ccccc2N[C@H](c2cc(Cl)cc(Cl)c2O)N1CCc1ccccn1,> 11.4 µM,-16.9%,,5.29%,-24.9%,> 46 µM,> 9.22 µM,inactive,inactive,3.16 µM (active),inactive,,5.8% [at 2.29 µM],,3.98 µM (active),,
O=C(O)/C(=C\c1ccccc1)Cc1ccccc1,> 11.4 µM,-5.32%,inactive,3.67%,5.03%,> 46 µM,> 9.22 µM,inactive,inactive,,,,,,,30.2% [at 11.4 µM],
CCCCSCc1nc2nc(Cl)c(Cl)nc2[nH]1,> 11.4 µM,-2.19%,3.16 µM (active),-24.8%,-21.2%,> 46 µM,> 9.22 µM,inactive,inactive,0.501 µM (active),,,,,2 µM (active),,
N#CNC(N)=Nc1ccc(Cl)cc1,> 11.4 µM,5.32%,3.98 µM (active),2.31%,-1.86%,> 46 µM,> 9.22 µM,inactive,inactive,inactive,,inactive,,,inactive,-49.7% [at 11.4 µM],
Oc1cccc2ccc(SSc3ccc4cccc(O)c4n3)nc12,> 11.4 µM,1.21%,3.16 µM (active),-22.6%,-15.4%,> 46 µM,> 9.22 µM,inactive,inactive,1.58 µM (active),inactive,,,,3.16 µM (active),,
COc1ccc([C@@H](Nc2ccccn2)c2cc(C(C)(C)C)cc(C(C)(C)C)c2O)cc1,> 11.4 µM,-15.8%,,-8.5%,-15.2%,> 46 µM,> 9.22 µM,inactive,inactive,2.51 µM (active),,,1.2% [at 2.29 µM],,2.51 µM (active),,3.06%
Cc1c(Cl)cccc1NC(=O)C[C@H]1Sc2ccccc2NC1=O,> 11.4 µM,-17.8%,,7.2%,6.79%,> 46 µM,> 9.22 µM,inactive,inactive,inactive,inactive,,-23.2% [at 2.29 µM],,,,
Oc1c(Br)cc(CN(Cc2cc(Br)c(O)c(Br)c2)C2CCCCC2)cc1Br,> 11.4 µM,11.3%,,-14%,-10.4%,> 46 µM,> 9.22 µM,inactive,inactive,2.51 µM (active),,2.51 µM (active),-5.7% [at 2.29 µM],,,,
COc1cccc2[nH]c(-c3ccccn3)nc12,> 11.4 µM,-2.26%,0.794 µM (active),1.67%,4.98%,> 46 µM,> 9.22 µM,inactive,inactive,inactive,inactive,,,,2.51 µM (active),,
